# Source: ChEMBL document CHEMBL4513135, “CO-ADD screening of IQOG CSIS (Spain) compounds”
# Among all 21,000 compounds or so, fewer than 10 showed an effect of 50% or more. Not all results are given here. Potency and affinity values are given separately.
# Tested on: Acinetobacter baumannii
# Details: Concentration 32 ug.mL-1; ASSAY_TEST Inhibition of Bacterial Growth; detection method Absorption (OD600); MEDIA CAMHB; plate type 384well; NBS; CORNING #3640; time 18 hr
row,Compound,Inhibition [%]
1,C#CCN(C)c1nc(NCCC2CCN(Cc3ccccc3)CC2)c(C#N)cc1C#N.Cl,-7.83
2,CCOC(=O)C1=C(C)Oc2nc3c(c(N)c2C1c1nccn1C)CCC3 (stereo not given),0.84
3,Nc1nc(N)c(C=O)c(-c2ccccc2)c1C=O,5.37
4,Cn1ccnc1C1C2=C(CC(C)(C)CC2=O)Oc2nc3c(c(N)c21)CCCC3 (stereo not given),-5.19
5,N#CC1=C(Cl)Oc2c(ccc3ccccc23)C1c1ccc([N+](=O)[O-])cc1 (stereo not given),-15.4
